We go through one molecule from PubChem BioAssay (NCATS).

Common to all, as to assay: qHTS profiling for inhibitors of Plasmodium falciparum proliferation (AID 504749); note: nearly all actives have a fitted effect of over 60% in size
Holding throughout (settings): P. falciparum in erythrocytes, SYBR Green DNA, 72 h; series mostly up to 28.7 µM
In general terms: In qHTS, concentration-response curves come from the screen itself.

The test system of one experiment is CP215. Put shortly: (§1)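 Fluorescence of SYBR Green-bound parasite DNA, read at 485/535 nm, served as the growth measure. Infected erythrocytes were cultured with compound 72 h; artemisinin (0.29 uM) and DMSO wells defined the normalization range.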
The test system of the next experiment is CP217. Put shortly:
as §1

A further experiment has as its system CP238. In outline:
as §1

The test system of a further experiment is CP247. Put shortly: as §1
The subject of another experiment is CP250. In outline:
as §1

In the next experiment the test system is CP252. Put shortly: as §1
The subject of the next experiment is CP256. In outline: as §1
The next experiment concerns CP260. Put shortly:
as §1

The next experiment deals with CP262. In outline:
as §1

The next experiment concerns CP265. Put shortly: as §1
The subject of the next experiment is CP266. Put shortly:
as §1

For another experiment, the system named is CP268. In outline: as §1
Another experiment concerns CP269. Put shortly:
as §1

The subject of the next experiment is CP286. In outline: as §1
The test system of another experiment is CP297. Put shortly:
as §1

For another experiment, the system named is CP305. Put shortly:
as §1

The subject of the next experiment is CP315. Put shortly: as §1
A further experiment concerns CP325. Put shortly:
as §1

A further experiment has as its system CP329. Put shortly: as §1
A further experiment has as its system CP335. In outline:
as §1

The structures appear in SMILES notation. Records with an inconclusive call do not appear. Active and inactive are the calls of the source. Calls come from the whole dose curve; as a rule, active = well fitted inhibition curve with a large enough effect; inconclusive = small, poorly fitted or top-dose-only effect; inactive = flat fitted curve, though single readings scatter.
Potency is the fitted concentration of half-maximal effect.

For `O=C(CC1NCCC[C@H]1O)Cn1cnc2cc(Br)c(Cl)cc2c1=O` (stereo not given in full), the Potency in the experiment with CP215 was 3.79 µM (active); with CP217, 3.16 µM (active); in the experiment on CP238, 3.98 µM (active); in the experiment with CP247 it was 2.24 µM (active); with CP250, 2.82 µM (active); with CP252, 1.12 µM (active). The Potency is 3.16 µM (active) in the experiment with CP256; 2.51 µM (active) in the experiment with CP260; 5.01 µM (active) with CP265; 3.79 µM (active) in the experiment on CP266; 3.38 µM (active) in the experiment on CP268; 2.69 µM (active) in the experiment on CP269. In addition, the Potency in the experiment on CP286 was 2 µM (active); in the experiment with CP297, 3.38 µM (active); in the experiment on CP305, 3.38 µM (active); in the experiment on CP315, 3.01 µM (active); in the experiment with CP325, 3.38 µM (active); in the experiment on CP329, 3.38 µM (active). Besides, in the experiment on CP335, the Potency was 601 nM (active). In the experiment with CP262, the Potency result is “inactive”.
